From PubChem BioAssay (Tox21) come the findings set out here.

A short description of test [1]: Human pregnane X receptor (PXR) small molecule agonists, qHTS cell viability counter screen (AID 1346977). Also: nearly all actives have a fitted effect of over 50% in size. The gist of the method: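 Fluorescence read-out (CellTiter-Fluor) of viability in PXR-Luc HepG2 cells, multiplexed with the luciferase agonist read. Compounds in DMSO added after 5hr plating; 24hr total exposure at 37C, 5% CO2.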
In general terms: qHTS replaces the single test concentration by a dilution series.

Test [2] in a line: Caspase-3/7 induction in HepG2 cells by small molecules, qHTS assay (AID 1346978). Also: nearly all actives have a fitted effect of over 15% in size. In short, it runs like this: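 Wild-type HepG2 cells (2,000/well) were settled 5 h at 37 C, 5% CO2, then exposed to compounds in DMSO for 17 h. Caspase-3/7 activity was read by luminescence 30 min after adding Caspase-Glo 3/7 reagent at room temperature.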
Test [3] can be described thus: Caspase-3/7 induction in CHO-K1 cells by small molecules, qHTS assay (AID 1346980). Also: nearly all actives have a fitted effect of over 15% in size. In short, it runs like this:
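Wild-type cells were seeded at 1,500 per well and settled 5 hr at 37 C, 5% CO2, then exposed to DMSO-dissolved compounds for 17 hr. Caspase-Glo 3/7 reagent was added, and luminescence was read after 30min at room temperature.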

Test [4] is described as follows: Caspase-3/7 induction in HepG2 cells by small molecules, qHTS cell viability counter screen (AID 1346981). Also: series mostly up to about 92 µM; nearly all actives have a fitted effect of over 30% in size. In short, it runs like this:
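Fluorescence read-out of live-cell protease activity (CellTiter-Fluor) after 1 hr with reagent. This was measured in the same wells as the caspase-3/7 luminescence, on HepG2 cells exposed to DMSO-dissolved compounds for 16 hr at 37 C.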

Test [5] deals with Nuclear receptor subfamily 1 group I member 2 (Homo sapiens) (UniProt O75469). The test can be described thus: Human pregnane X receptor (PXR) small molecule agonists, qHTS assay (AID 1346982). Also: nearly all actives have a fitted effect of over 35% in size. The gist of the method:
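HepG2 PXR-Luc reporter line, 5% charcoal-stripped FBS; 5 hr pre-incubation, compound (DMSO) 24 hr at 37 C/5% CO2; ONE-Glo 30 min RT; luminescence read-out.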

For test [6], the target named is Cytochrome P450 2D6 (Homo sapiens) (UniProt P10635). The test can be described thus: Cytochrome P450 Family 2 Subfamily D Member 6 (CYP2D6) small molecule antagonists: luciferase reporter qHTS assay (AID 1671196). Also: nearly all actives have a fitted effect of over 50% in size. Also: potency is read from the fitted curve at half-maximal effect. The gist of the method:
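Luminogenic proluciferin substrate, CYP2D6 enzyme; 10 min RT preincubation with compound, NADPH regeneration system added, 1 h RT. Stop/detection reagent, 20 min RT, luminescence read (RLU). Signal proportional to CYP activity.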
For orientation: Reporter assays use an easily measured gene product as a stand-in for the process of interest.

Test [7] concerns the target Cytochrome P450 2C19 (Homo sapiens) (UniProt P33261). The test can be described thus: Cytochrome P450 Family 2 Subfamily C Member 19 (CYP2C19) small molecule antagonists: luciferase reporter qHTS assay (AID 1671197). Also: series mostly up to about 120 µM; nearly all actives have a fitted effect of over 65% in size. The gist of the method: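 CYP2C19 P450-Glo, 1536-well qHTS. Cpd + enzyme/proluciferin substrate 10 min RT; + NADPH regen, 37C 1 h; stop with luciferin detection reagent, 20 min RT, luminescence (RLU). Pos ctrl ketoconazole.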

For test [8], the target named is Cytochrome P450 2C9 (Homo sapiens) (UniProt P11712). As to the kind of experiment: Cytochrome P450 Family 2 Subfamily C Member 9 (CYP2C9) small molecule antagonists: luciferase reporter qHTS assay (AID 1671198). Also: series mostly up to about 120 µM; nearly all actives have a fitted effect of over 50% in size. The gist of the method: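 CYP2C9 activity was measured with a P450-Glo proluciferin substrate. Enzyme–substrate mix was held with compound for 10 min at room temperature, then NADPH regeneration solution was added for 1 h at 37C. Luciferin product was read as luminescence.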
Sequence of Cytochrome P450 2C9 (Homo sapiens) (P11712 whole entry, looked up): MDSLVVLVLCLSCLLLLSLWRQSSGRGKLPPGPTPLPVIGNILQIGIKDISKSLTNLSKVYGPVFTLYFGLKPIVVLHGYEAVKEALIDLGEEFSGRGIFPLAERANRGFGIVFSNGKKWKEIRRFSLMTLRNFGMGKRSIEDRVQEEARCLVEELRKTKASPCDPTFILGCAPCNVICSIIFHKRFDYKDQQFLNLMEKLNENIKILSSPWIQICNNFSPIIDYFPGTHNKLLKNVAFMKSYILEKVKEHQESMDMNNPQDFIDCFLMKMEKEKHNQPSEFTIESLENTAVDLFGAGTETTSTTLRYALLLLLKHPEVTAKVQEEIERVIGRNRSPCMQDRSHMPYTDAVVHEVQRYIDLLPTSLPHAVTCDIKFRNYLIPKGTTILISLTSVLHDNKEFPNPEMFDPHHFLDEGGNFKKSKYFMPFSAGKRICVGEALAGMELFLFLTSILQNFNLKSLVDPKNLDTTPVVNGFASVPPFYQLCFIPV

Test [9] deals with Cytochrome P450 1A2 (Homo sapiens) (UniProt P05177). As to the kind of experiment: Cytochrome P450 Family 1 Subfamily A Member 2 (CYP1A2) small molecule antagonists: luciferase reporter qHTS assay (AID 1671199). Also: nearly all actives have a fitted effect of over 50% in size. Also: potency is read from the fitted curve at half-maximal effect. The gist of the method: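 Luminescence readout (relative luminescence units) after luciferin detection reagent, 20 min RT. Preceded by 1 h room-temperature CYP1A2 reaction with NADPH regeneration solution following 10 min compound preincubation with enzyme and proluciferin substrate. Furafylline positive control.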
Sequence of Cytochrome P450 1A2 (Homo sapiens) (P05177 whole entry, looked up): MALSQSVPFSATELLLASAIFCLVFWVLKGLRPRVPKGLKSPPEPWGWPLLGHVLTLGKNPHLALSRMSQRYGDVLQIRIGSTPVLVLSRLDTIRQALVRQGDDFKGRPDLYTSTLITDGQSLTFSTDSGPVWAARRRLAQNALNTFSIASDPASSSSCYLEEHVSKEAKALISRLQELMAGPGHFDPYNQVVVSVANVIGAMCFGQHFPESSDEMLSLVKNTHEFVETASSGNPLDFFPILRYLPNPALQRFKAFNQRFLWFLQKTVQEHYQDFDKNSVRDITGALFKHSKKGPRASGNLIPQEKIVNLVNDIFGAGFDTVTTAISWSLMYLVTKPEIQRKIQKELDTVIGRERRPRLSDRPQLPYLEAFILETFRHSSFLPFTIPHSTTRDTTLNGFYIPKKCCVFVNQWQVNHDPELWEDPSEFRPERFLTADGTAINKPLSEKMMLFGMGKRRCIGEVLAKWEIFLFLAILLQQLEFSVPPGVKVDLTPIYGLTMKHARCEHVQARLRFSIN

The target of test [10] is Voltage-gated inwardly rectifying potassium channel KCNH2 (Homo sapiens) (UniProt Q12809). As to the kind of experiment: Human Ether-a-go-go-Related Gene (hERG) channel small molecule antagonists: fluorescence cell-based qHTS assay (AID 1671200). The gist of the method: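 Read-out: thallium influx as a surrogate for potassium, tracked as fluorescence (480 nm ex/540 nm em) every second for 2 min after Stimulus Buffer addition in dye-loaded hERG-U2OS cells.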
Sequence of Voltage-gated inwardly rectifying potassium channel KCNH2 (Homo sapiens) (Q12809 whole entry, looked up): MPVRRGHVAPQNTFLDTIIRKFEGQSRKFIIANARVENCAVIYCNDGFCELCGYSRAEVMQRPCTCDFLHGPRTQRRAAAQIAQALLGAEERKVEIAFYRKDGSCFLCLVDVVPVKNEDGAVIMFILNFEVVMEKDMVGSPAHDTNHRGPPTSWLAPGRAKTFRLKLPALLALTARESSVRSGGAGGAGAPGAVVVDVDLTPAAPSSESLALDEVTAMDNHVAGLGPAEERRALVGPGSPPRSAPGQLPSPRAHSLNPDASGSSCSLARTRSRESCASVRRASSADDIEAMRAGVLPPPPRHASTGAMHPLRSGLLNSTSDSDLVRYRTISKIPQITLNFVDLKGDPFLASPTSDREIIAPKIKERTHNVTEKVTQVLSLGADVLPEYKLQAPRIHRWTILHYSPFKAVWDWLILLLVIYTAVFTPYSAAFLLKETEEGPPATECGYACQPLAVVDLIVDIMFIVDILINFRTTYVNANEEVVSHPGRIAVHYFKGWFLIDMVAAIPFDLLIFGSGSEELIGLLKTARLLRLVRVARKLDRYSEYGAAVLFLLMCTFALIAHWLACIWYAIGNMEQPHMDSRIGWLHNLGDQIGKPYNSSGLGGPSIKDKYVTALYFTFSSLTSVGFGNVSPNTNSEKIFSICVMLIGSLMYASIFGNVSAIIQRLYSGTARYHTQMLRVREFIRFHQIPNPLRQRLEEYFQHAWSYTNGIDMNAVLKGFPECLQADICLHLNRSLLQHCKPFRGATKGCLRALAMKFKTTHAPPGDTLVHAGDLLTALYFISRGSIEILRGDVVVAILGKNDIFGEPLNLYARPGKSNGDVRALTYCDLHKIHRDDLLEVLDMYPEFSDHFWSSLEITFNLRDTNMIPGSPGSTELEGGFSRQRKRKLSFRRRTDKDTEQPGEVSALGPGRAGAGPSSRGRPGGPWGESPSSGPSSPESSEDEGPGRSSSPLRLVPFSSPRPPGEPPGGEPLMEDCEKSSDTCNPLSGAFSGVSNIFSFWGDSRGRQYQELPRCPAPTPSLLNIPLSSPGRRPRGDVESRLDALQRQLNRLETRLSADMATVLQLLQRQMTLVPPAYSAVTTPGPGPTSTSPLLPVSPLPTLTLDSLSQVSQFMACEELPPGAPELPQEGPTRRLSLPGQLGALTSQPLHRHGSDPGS
For orientation: The hERG channel carries a current that helps repolarise heart muscle cells.

Test [11] addresses Cytochrome P450 3A4 (Homo sapiens) (UniProt P08684). As to the kind of experiment: Cytochrome P450 Family 3 Subfamily A Member 4 (CYP3A4) small molecule antagonists: luciferase reporter qHTS assay (AID 1671201). Also: nearly all actives have a fitted effect of over 50% in size. Also: potency is read from the fitted curve at half-maximal effect. The gist of the method: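 Luminescent readout (RLU) proportional to CYP3A4 activity, from luciferin generated off a proluciferin substrate. Enzyme–substrate mix plus compound 10 min at room temp, NADPH regeneration 1 h, detection reagent 20 min.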

Test [12] deals with Thyrotropin-releasing hormone receptor (Homo sapiens) (UniProt P34981). The test can be described thus: qHTS assay to identify small molecule antagonists of the thyrotropin-releasing hormone receptor (TRHR) signaling pathway (AID 1346877; active = well fitted inhibition curve with a large enough effect in the repeat runs, not every such curve was filed as active; also: series mostly up to about 51 µM). The gist of the method:
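HEK293/TRHR cells, 18 h, 37 °C; Ca2+ dye 2 h; cpd 5 min RT; TRH 1 nM final; fluorescence read 3 min, 1 s intervals; 15 concs, triplicate.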

Test [13] has the same target. As to the kind of experiment: qHTS assay to identify small molecule agonists of the thyrotropin-releasing hormone receptor (TRHR) signaling pathway (AID 1346891; calls by dose curve;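 also: HEK293 cells expressing TRHR with calcium dye readout; series mostly up to about 58 µM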). The gist of the method: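 HEK293/TRHR cells, 1500 per well, 18 h 37 °C; Ca dye 2 h 37 °C; pin-tool compound addition (agonist mode); kinetic fluorescence 3 min, 1 s reads; 15 concentrations, triplicate.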

A short description of test [14]: Caspase-3/7 induction in CHO-K1 cells by small molecules, qHTS cell viability counter screen (AID 1346979). Also: nearly all actives have a fitted effect of over 35% in size. In short, it runs like this:
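CHO-K1 wt, 1,500 cells/well; 5hr pre-incubation 37C/5% CO2; compound pin transfer (DMSO); 16hr exposure; CellTiter-Fluor added, 1hr, fluorescence read.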

Values without a mark were called inactive. Results filed as inconclusive are left out. The source made the active and inactive calls. Unless noted, calls follow the shape of the dose curve; as a rule, active = well fitted curve in the direction sought with a large enough effect in the repeat runs; inconclusive = weak or mixed curves; inactive = no such curve, though single readings can be large; an effect the other way counts as inactive or inconclusive.

Sequence of Cytochrome P450 2C19 (Homo sapiens) (P33261 whole entry, looked up): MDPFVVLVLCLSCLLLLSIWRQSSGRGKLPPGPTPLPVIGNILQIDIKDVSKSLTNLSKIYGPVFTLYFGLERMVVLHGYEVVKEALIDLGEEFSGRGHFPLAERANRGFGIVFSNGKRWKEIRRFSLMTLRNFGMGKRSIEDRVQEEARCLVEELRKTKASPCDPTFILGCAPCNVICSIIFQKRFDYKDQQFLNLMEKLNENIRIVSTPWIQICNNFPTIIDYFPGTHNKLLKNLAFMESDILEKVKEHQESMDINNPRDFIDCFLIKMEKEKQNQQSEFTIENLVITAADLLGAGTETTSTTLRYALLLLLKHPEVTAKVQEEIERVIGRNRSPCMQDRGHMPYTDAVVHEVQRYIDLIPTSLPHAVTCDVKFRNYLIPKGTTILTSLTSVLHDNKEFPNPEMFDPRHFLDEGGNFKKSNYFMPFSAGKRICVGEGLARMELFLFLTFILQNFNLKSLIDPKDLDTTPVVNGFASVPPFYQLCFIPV
Sequence of Thyrotropin-releasing hormone receptor (Homo sapiens) (P34981 whole entry, looked up): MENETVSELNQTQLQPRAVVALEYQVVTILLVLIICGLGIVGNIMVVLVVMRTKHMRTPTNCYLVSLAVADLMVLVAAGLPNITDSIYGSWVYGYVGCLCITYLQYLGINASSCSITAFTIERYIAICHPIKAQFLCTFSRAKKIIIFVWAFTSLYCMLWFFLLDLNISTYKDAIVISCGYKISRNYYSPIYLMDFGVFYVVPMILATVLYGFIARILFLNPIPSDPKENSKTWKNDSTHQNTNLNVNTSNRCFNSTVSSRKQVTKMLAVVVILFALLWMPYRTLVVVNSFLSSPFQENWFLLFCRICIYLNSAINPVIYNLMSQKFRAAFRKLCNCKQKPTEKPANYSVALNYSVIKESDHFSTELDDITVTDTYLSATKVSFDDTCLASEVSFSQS
Sequence of Cytochrome P450 2D6 (Homo sapiens) (P10635 whole entry, looked up): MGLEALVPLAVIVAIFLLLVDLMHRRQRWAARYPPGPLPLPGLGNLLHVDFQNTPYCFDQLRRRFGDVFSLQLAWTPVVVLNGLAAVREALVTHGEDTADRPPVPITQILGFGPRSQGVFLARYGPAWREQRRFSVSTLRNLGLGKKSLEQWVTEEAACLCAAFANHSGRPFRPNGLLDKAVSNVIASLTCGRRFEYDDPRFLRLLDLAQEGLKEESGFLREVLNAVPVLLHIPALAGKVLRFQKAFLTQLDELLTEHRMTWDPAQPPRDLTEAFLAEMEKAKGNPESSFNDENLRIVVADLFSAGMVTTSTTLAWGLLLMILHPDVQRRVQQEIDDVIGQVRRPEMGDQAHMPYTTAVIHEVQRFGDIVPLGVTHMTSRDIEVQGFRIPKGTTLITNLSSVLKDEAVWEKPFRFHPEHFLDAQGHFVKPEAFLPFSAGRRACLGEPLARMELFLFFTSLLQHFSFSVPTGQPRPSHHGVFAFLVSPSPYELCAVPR
Sequence of Cytochrome P450 3A4 (Homo sapiens) (P08684 whole entry, looked up): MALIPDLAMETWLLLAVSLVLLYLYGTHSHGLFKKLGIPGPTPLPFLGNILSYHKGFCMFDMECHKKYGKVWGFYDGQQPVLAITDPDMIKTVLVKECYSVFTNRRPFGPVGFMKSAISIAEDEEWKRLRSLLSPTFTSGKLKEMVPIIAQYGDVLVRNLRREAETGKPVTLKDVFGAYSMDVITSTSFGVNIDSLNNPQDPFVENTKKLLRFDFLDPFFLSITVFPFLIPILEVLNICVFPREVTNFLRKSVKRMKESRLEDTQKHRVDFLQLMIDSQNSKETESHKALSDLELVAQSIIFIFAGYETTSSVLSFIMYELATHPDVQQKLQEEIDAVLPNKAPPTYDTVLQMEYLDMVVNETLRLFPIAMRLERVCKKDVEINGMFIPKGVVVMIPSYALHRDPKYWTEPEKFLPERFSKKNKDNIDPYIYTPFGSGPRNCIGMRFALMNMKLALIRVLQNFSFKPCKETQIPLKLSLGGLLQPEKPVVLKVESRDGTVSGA
Sequence of Nuclear receptor subfamily 1 group I member 2 (Homo sapiens) (O75469 whole entry, looked up): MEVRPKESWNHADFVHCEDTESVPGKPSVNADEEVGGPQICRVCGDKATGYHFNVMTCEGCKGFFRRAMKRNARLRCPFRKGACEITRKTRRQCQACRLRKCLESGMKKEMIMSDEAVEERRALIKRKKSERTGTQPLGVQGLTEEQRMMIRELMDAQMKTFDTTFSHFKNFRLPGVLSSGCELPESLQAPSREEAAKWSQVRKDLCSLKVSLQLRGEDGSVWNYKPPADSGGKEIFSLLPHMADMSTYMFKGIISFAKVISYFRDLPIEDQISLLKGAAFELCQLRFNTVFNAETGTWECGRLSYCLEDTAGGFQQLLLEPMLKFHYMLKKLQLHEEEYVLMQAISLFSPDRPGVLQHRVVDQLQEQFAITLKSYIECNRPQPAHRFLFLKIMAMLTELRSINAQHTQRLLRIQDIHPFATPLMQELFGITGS

Regarding `C=CC(=O)OCCOCCOCC`, the compound was classed as inactive in test [1], in test [2], in [3] and in test [4]. Also, the Potency result in test [5], in test [6], in [7], in [8], in [9] and in [10] was “inactive” throughout. The Potency result in test [11] was “inactive”.
Take `CCCCCCC(=O)c1ccccc1`: the result in test [12], in test [1], in [2], in test [3] and in test [4] was inactive. Moreover, the Potency result in [13], in [14], in test [5], in [6], in [8] and in test [10] was “inactive” in each case. In addition, the Potency result in test [11] is “inactive”. The Potency in test [9] was 50.2 µM (active).
As for `CCCOc1ccc(C(=O)OCCN(CC)CC)cc1N`, the compound was classed as inactive in test [12], in test [1], in test [3] and in test [4]. Besides, the Potency result in [13], in test [14], in [5], in test [8], in [10] and in test [11] was “inactive” throughout. For the same compound, the Potency was 4.9 µM (active) in test [6] and 17.4 µM (active) in test [9].
Take `CC(CN1CC(=O)NC(=O)C1)N1CC(=O)NC(=O)C1` (centres undefined): the compound was classed as inactive in [12], in test [1] and in [3]. Further, the Potency result in test [13], in [14], in test [7], in [8], in [10] and in [11] was “inactive” each time.
As for `Cc1ccc(O)c([N+](=O)[O-])c1`, the result in [12], in test [1], in test [2], in test [3] and in test [4] was inactive. The Potency entry in [13], in test [14], in test [5], in test [7], in [8] and in test [10] was “inactive” each time. In test [11], the Potency entry was “inactive”. Moreover, the Potency in test [6] is 71.8 µM (active).
Consider `CCCCS`, for which the call in [12], in test [1], in test [2], in test [3] and in test [4] was inactive. For the same compound, the Potency result in [13], in test [14], in test [5], in test [6], in test [8] and in [10] was “inactive” in each case.
As for `COCCCOc1cc(C[C@@H](C[C@H](N)[C@@H](O)C[C@H](C(=O)NCC(C)(C)C(N)=O)C(C)C)C(C)C)ccc1OC`, the call in [12], in test [1], in [2], in test [3] and in [4] was inactive. Further, the Potency result in [13], in test [14], in test [5], in test [7], in [8] and in test [10] was “inactive” each time.
For the compound `C/C=C/C(=O)CCCC`, the outcome in [12], in test [1], in [2], in test [3] and in [4] was inactive. Also, the Potency entry in [13], in test [14], in test [6], in [9] and in test [10] was “inactive” in each case. Moreover, the Potency in test [11] was 56.4 µM (active).
Take `CC(C)c1cc(C(C)C)cc(C(C)C)c1`: the result in [12], in [1], in [2], in test [3] and in test [4] was inactive. Further, the Potency result in test [13], in [14], in test [5], in test [6], in test [7] and in test [8] was “inactive” throughout. Moreover, the Potency entry in [10] and in test [11] was “inactive” throughout.
